Measured values: PubChem BioAssay (NCATS)
Records with an inconclusive call do not appear. A number with no mark means an inactive call. Activity calls are given as the source filed them. Calls follow the shape of the dose curve; as a rule, active = well fitted curve in the direction sought with a large enough effect; inconclusive = small, poorly fitted or top-dose-only effect, or another doubt; inactive = no such curve, though single readings can be large; an effect the other way counts as inactive or inconclusive.

Assays:
[1] = tested on: Zika virus NS2B-NS3 protease (unlinked complex); test: Confirmatory screen GU AMC qHTS for Zika virus inhibitors (AID 1347153); conditions: Recombinant NS2B-NS3 protease, AMC substrate fluorescence; series mostly up to 111 µM;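 also: enzyme at 25 nM with substrate at 10 µM below its Km of 18.3 µM; potency is read from the fitted curve at half-maximal effect; nearly all actives have a fitted effect of over 70% in size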
Procedure, shortened: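 Compounds were preincubated 15 min at room temperature with 25 nM noncovalent NS2B-NS3 protease at pH 8.0; AMC substrate added at 10 microM and 15-min fluorescence gain (340/450 nm) converted to percent inhibition, fitted 4-parameter.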

[2] = Confirmatory screen GU Rhodamine qHTS for Zika virus inhibitors qHTS (AID 1347157); conditions: purified enzyme assay, Rhodamine110 substrate fluorescence, 15 min; series mostly up to 114 µM; also: nearly all actives have a fitted effect of over 70% in size; also: potency is read from the fitted curve at half-maximal effect;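 as to activity change, negative = inhibition: plate controls were no-inhibitor wells for no effect and no-enzyme wells for full effect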
Procedure, shortened: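 A qHTS format was used, with compound concentrations ranging up to 114 microM. Each compound was preincubated with 25 nM NS2B-NS3 protease, and the substrate was then added at 1.5 microM. Curves were fitted with a 4-parameter Hill model.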

[3] = tested on: Zika virus NS2B-NS3 protease (unlinked complex); test: Primary screen GU Rhodamine qHTS for Zika virus inhibitors: Unlinked NS2B-NS3 protease assay (AID 1347159); conditions: Recombinant ZIKV NS2B-NS3 protease, Rhodamine110 substrate fluorescence; series mostly up to 107 µM; also: nearly all actives have a fitted effect of over 60% in size; also: potency is read from the fitted curve at half-maximal effect; as to activity change, negative = inhibition: % is scaled to controls: 0 for no effect and ±100 for the full control effect
Procedure, shortened: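 Percent inhibition came from the 15-min rise in Rhodamine110 fluorescence (1.5 microM substrate, ~15% conversion), normalized to no-inhibitor and no-enzyme wells and Hill-fitted. Unlinked protease, 25 nM, pH 8.0 Tris buffer; compounds up to 114 microM, 15-min preincubation.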

[4] = tested on: Zika virus NS2B-NS3 protease (linked construct); test: Primary screen NINDS Rhodamine qHTS for Zika virus inhibitors (AID 1347160); conditions: purified NS2B-NS3 protease, Rhodamine110 substrate fluorescence; series mostly up to 57.1 µM; also: nearly all actives have a fitted effect of over 55% in size; also: potency is read from the fitted curve at half-maximal effect; as to activity change, negative = inhibition: % is scaled to controls: 0 for no effect and ±100 for the full control effect
Procedure, shortened: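 Rhodamine110-peptide cleavage (1.5 µM substrate) by 25 nM linked NS2B-NS3 enzyme at pH 8.0 (Tris, Tween 20), after 15 min RT preincubation with compounds; 15-min fluorescence change normalized to controls and Hill-fitted.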

[5] = Confirmatory screen NINDS Rhodamine qHTS for Zika virus inhibitors (AID 1347161); conditions: purified enzyme assay, Rhodamine110 substrate fluorescence, 15 min; series mostly up to 114 µM; also: nearly all actives have a fitted effect of over 60% in size; also: potency is read from the fitted curve at half-maximal effect;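 as to activity change, negative = inhibition: purified Zika NS2B-NS3 protease with linked NS2B cofactor domain and Rhodamine110 peptide substrate; plate controls were no-inhibitor control for no effect and no-enzyme control for full effect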
Procedure, shortened: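 qHTS dose-response: 25 nM linked protease, pH 8.0 Tris/Tween buffer, cpd titration, 15 min RT preinc, 1.5 microM Rhod110 peptide, 15 min reaction (~15% conversion), Ex480/Em540; 4-parameter Hill fit.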

[6] = tested on: Zika virus NS2B-NS3 protease (linked); test: 384 well plate NINDS AMC confirmatory qHTS for Zika virus inhibitors (AID 1347163); conditions: Recombinant NS2B-NS3 protease, Ac-VKTGKR-AMC fluorescence; series mostly up to 100 µM; also: nearly all actives have a fitted effect of over 50% in size; also: potency is read from the fitted curve at half-maximal effect;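 as to activity change, negative = inhibition: linked protease at 5 30 or 60 nM final depending on run; fluorescence of AMC released from Ac-VKTGKR-AMC peptide cleaved by the protease; top concentration of the series differs between compounds; 0% = no-inhibitor control and -100% = no-enzyme control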
Procedure, shortened: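 Fluorescence at 355/460 nm was read after 25 minutes of cleavage of 30 microM Ac-VKTGKR-AMC at room temperature, in the dark. Before substrate addition, compounds (up to 1 mM final) sat ~15 minutes with 5, 30 or 60 nM linked protease. Signals were normalized to no-enzyme and no-inhibitor wells.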

[7] = tested on: Zika virus NS2B-NS3 protease (linked construct); test: 384 well plate NINDS Rhodamine confirmatory qHTS for Zika virus inhibitors (AID 1347164); conditions: rhodamine-110 peptide substrate fluorescence; series mostly up to 100 µM;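 also: fluorescence from protease cleavage of Ac-LKRR-rhodamine 110 substrate; nearly all actives have a fitted effect of over 65% in size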; also: potency is read from the fitted curve at half-maximal effect;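 as to activity change, negative = inhibition: top concentration of the series differs between compounds; plate controls were no-inhibitor control for no effect and no-enzyme control for full effect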
Procedure, shortened: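 Enzyme (final 5/30/60 nM) + cpd (DMSO), ~15 min; add Ac-LKRR-Rd 10 microM final; 25 min RT, dark; FI ex 485/em 538; normalized to no-enzyme, no-inhibitor ctrls; aprotinin intraplate ctrl.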

[8] = HepG2 cells viability qHTS for Zika virus inhibitors (AID 1347168); conditions: Zika counter-screen; series mostly up to 45.9 µM; also: % is scaled to controls: 0 for no effect and ±100 for the full control effect
Procedure, shortened: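 Luminescent ATP readout (CellTiter Glo) after 30 min at 37 degrees C gives viability; cells in DMEM + 4% FBS were treated 24 to 48 hours with compound, following overnight attachment.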

[9] = ZIKV-mCherry secondary qHTS for Zika virus inhibitors (AID 1347158); conditions: Vero cells, ZIKV-mCherry infection imaging, 48-72 h; series mostly up to 49.2 µM; also: potency is read from the fitted curve at half-maximal effect; as to activity change, negative = inhibition: top concentration of the series differs between compounds
Procedure, shortened: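 Compounds were tested in Vero monkey kidney cells infected with recombinant mCherry-expressing Zika virus at MOI 1 for 48-72 h at 37 °C. Fixed cells were nuclear-stained and imaged, and infection rate was taken as the fraction of mCherry-positive cells.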

[10] = tested on: Zika virus NS2B-NS3 protease; test: Primary screen GU AMC qHTS for Zika virus inhibitors (AID 1347154); conditions: Zika NS2B-NS3 unlinked protease, AMC fluorogenic substrate; series mostly up to 54.1 µM; also: nearly all actives have a fitted effect of over 70% in size; also: potency is read from the fitted curve at half-maximal effect;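 as to activity change, negative = inhibition: 0% = no-inhibitor control and -100% = no-enzyme control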
Procedure, shortened: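 Fluorogenic AMC-substrate cleavage by noncovalent NS2B-NS3 protease complex (25 nM, pH 8.0 Tris buffer with Tween 20) followed for 15 minutes at room temperature (~20% conversion). Percent inhibition from ex340/em450 signal change, fitted by 4-parameter Hill equation.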

Q: What does the source list for `CC1=C(C(=O)OCc2ccccc2)C(c2ccc(-c3ccccc3)cc2)NC(=O)N1CCCCCC(=O)O` (stereo unspecified)?
A: Potency [1]: 31.2 µM (active); Potency [2]: 2.48 µM (active); Potency [3]: 3.16 µM (active); Potency [4]: 7.94 µM (active); Potency [5]: 2.48 µM (active); Potency [6]: 3.55 µM (active); Potency [7]: 0.631 µM (active); outcome [8]: inactive

Q: Which results are given for `O=C(N/N=C/c1ccc(O)c(O)c1)c1cc2ccccc2cc1O`?
A: Potency [2]: 2.32 µM (active); Potency [4]: 5.01 µM (active); Potency [5]: 6.55 µM (active); Potency [6]: 50.1 µM (active); Potency [7]: 0.447 µM (active); outcome [8]: inactive

Q: For `CC(C)c1cccc2c(-c3ccccc3)cc(-c3ccc(-c4ccc(C(=O)O)cc4)[nH]3)nc12`, which Potency [1] is on record?
A: 49.4 µM (active)

Q: And the Potency [2]?
A: 1.97 µM (active)

Q: And the Potency [9]?
A: 7.08 µM (active)

Q: What about the Potency [3] of the same molecule?
A: 3.55 µM (active)

Q: And the Potency [4]?
A: 7.08 µM (active)

Q: What about the Potency [5] of the same molecule?
A: 2.21 µM (active)

Q: And the Potency [6]?
A: inactive

Q: And the Potency [7]?
A: inactive

Q: What about the outcome [8] of the same molecule?
A: inactive

Q: With `O=C(O)c1c(O)c(-c2ccccc2)nc2ccccc12` as the molecule, how does the Potency [10] read?
A: inactive

Q: What does the source list for `C=CC/C=C\C/C=C\CCCCCCCc1cccc(O)c1C(=O)O`?
A: Potency [1]: 6.85 µM (active); Potency [2]: 4.32 µM (active); Potency [3]: 8.91 µM (active); Potency [4]: 3.98 µM (active); Potency [5]: 2.73 µM (active); Potency [6]: 44.7 µM (active); Potency [7]: inactive; outcome [8]: inactive

Q: Which Potency [2] does the source give for `C#CCN(Cc1cc2c(=O)[nH]c(C)nc2cc1Br)c1ccc(C(=O)NCc2cccnc2)cc1` here?
A: 44.1 µM (active)

Q: What about the Potency [3] of the same molecule?
A: 39.8 µM (active)

Q: And the Potency [4]?
A: inactive

Q: And the Potency [5]?
A: 31.2 µM (active)

Q: For `CCC(C(=O)O)c1ccc(N2Cc3ccccc3C2=O)cc1` (stereo unspecified), which Potency [10] is on record?
A: inactive

Q: For `Cc1ccccc1C#Cc1ccc(CCC(=O)O)cc1`, which Potency [3] is on record?
A: 14.1 µM (active)

Q: For `Cc1cccc(C)c1OCc1cc(C(=O)N2CCC(c3ccncc3)CC2)no1`, which Potency [3] is on record?
A: inactive

Q: With `COc1ccc(C(=O)C2CCN(CC(=O)N(Cc3nc4c(c(=O)[nH]3)COCC4)CC3CC3)CC2)cc1` as the molecule, how does the Potency [2] read?
A: inactive

Q: What about the Potency [3] of the same molecule?
A: inactive

Q: And the Potency [5]?
A: inactive

Q: For `CCCCCCOc1cc2c(cc1N(C)c1ncc(C(=O)O)cn1)C(C)(C)CCC2(C)C`, which Potency [1] is on record?
A: 35 µM (active)

Q: And the Potency [2]?
A: 6.98 µM (active)

Q: What about the Potency [3] of the same molecule?
A: 3.98 µM (active)

Q: What about the Potency [4] of the same molecule?
A: 7.94 µM (active)

Q: And the Potency [5]?
A: 4.41 µM (active)

Q: What about the Potency [6] of the same molecule?
A: 8.91 µM (active)

Q: And the Potency [7]?
A: 3.16 µM (active)

Q: What about the outcome [8] of the same molecule?
A: inactive

Q: With `COc1cc(Nc2nc3ccccc3nc2NS(=O)(=O)c2ccc(NC(=O)c3ccc(OC)c(C)c3)cc2)cc(OC)c1` as the molecule, how does the Potency [1] read?
A: 11.1 µM (active)

Q: What about the Potency [2] of the same molecule?
A: 3.12 µM (active)

Q: What about the Potency [3] of the same molecule?
A: 2.82 µM (active)

Q: And the Potency [4]?
A: 8.91 µM (active)

Q: What about the Potency [5] of the same molecule?
A: 2.78 µM (active)

Q: What about the Potency [6] of the same molecule?
A: inactive

Q: And the Potency [7]?
A: 22.4 µM (active)

Q: What about the outcome [8] of the same molecule?
A: inactive

Q: For `O=S(=O)(c1ccccc1)c1cnc2c(N3CCNCC3)cccc2c1`, which Potency [2] is on record?
A: inactive

Q: And the Potency [5]?
A: inactive

Q: Which Potency [3] does the source give for `COc1c2c(cc3c1-c1c(cc4c(c1OC)OCO4)CC(C)C(C)C3)OCO2` (stereo unspecified) here?
A: inactive

Q: With `CC(C)S(=O)(=O)N[C@H]1CCOC[C@@H]1c1ccc(-c2ccc(C#N)s2)cc1` as the molecule, how does the Potency [3] read?
A: inactive

Q: With `C/C=C/C=C/C(O)=C1\C(O)=C(C)C(=O)[C@@]2(C)OC(=O)[C@@](C)(NC(=O)/C=C/C(=O)O)[C@@H]12` as the molecule, how does the Potency [3] read?
A: inactive

Q: With `C=CC1C(OC2OC(CO)C(O)C(O)C2O)OC=C(C(=O)OC)C1CC(=O)OCC1C(C)C(O)CC1C(CO)COC(=O)CC1C(C(=O)O)=COC(OC2OC(CO)C(O)C(O)C2O)/C1=C\C` (stereo unspecified) as the molecule, how does the Potency [3] read?
A: inactive

Q: For `CC1(C)CC2=C3C=CC4C5(C)CCC(O)C(C)(C)C5CCC4(C)C3(C)CCC2(C)C(O)C1` (stereo unspecified), which Potency [2] is on record?
A: 13.6 µM (active)

Q: What about the Potency [9] of the same molecule?
A: inactive

Q: What about the Potency [3] of the same molecule?
A: 15.8 µM (active)

Q: What about the Potency [4] of the same molecule?
A: 8.91 µM (active)

Q: And the Potency [5]?
A: 10.8 µM (active)

Q: What about the outcome [8] of the same molecule?
A: inactive

Q: Which Potency [10] does the source give for `O=C(O)c1ccccc1NCCc1ccccc1` here?
A: 31.6 µM (active)

Q: For `CC(=O)c1ccc(O[C@@H]2O[C@H](CO)[C@@H](O)[C@H](O)[C@H]2O)cc1`, which Potency [3] is on record?
A: inactive

Q: With `COc1ccc(-n2[nH]c(=O)c3[nH]c4cc(Cl)ccc4c(=O)c3c2=O)c(C)c1` as the molecule, how does the Potency [3] read?
A: 56.2 µM (active)

Q: For `CC(O)(CC(=O)O)CC(=O)OCc1ccc(O[C@@H]2O[C@H](CO)[C@@H](O)[C@H](O)[C@H]2O)cc1` (stereo partly specified), which Potency [3] is on record?
A: inactive

Q: What about the Potency [4] of the same molecule?
A: inactive

Q: Which Potency [3] does the source give for `CC(C)C(C(=O)N(C)C(C)C(N)=O)N(C)C(=O)C1CCCN1C(=O)/C=C/C=C/C(O)C(C)O` (stereo unspecified) here?
A: inactive

Q: What about the Potency [4] of the same molecule?
A: inactive

Q: For `C=C1C(=O)O[C@@H]2C/C(C)=C\C(=O)/C=C(\C)[C@@H](OC(=O)/C(C)=C\C)[C@H](O)[C@@H]12`, which Potency [3] is on record?
A: inactive

Q: And the Potency [4]?
A: inactive

Q: For `C[C@@H]1O[C@@H](O[C@H]2[C@H](O[C@H]3[C@H](O[C@H]4CC[C@@]5(C)C(CC[C@]6(C)C5CC=C5[C@@H]7CC(C)(C)CC[C@]7(C(=O)O[C@@H]7O[C@H](CO)[C@@H](O[C@@H]8O[C@@H](C)[C@H](O)[C@@H](O)[C@H]8O)[C@H](O)[C@H]7O)CC[C@]56C)C4(C)C)OC[C@H](O)[C@@H]3O)O[C@H](CO)[C@@H](O)[C@@H]2O)[C@H](O)[C@H](O)[C@H]1O` (stereo partly specified), which activity change, negative = inhibition [3] is on record?
A: 6.71% [at 19.1 µM]

Q: And the activity change, negative = inhibition [4]?
A: 35.2% [at 10.7 µM]

Q: Which results are given for `C/C(=C\CC[C@@H](C)[C@H]1CC(O)[C@@]2(C)C3CC[C@H]4C(C)(C)[C@@H](OC5OCC(O)C(O)C5OC5OC(CO)C(O)C(O)C5O)CC[C@@]45C[C@@]35CC(O)[C@]12C)C(=O)O` (stereo partly specified)?
A: Potency [3]: inactive; Potency [4]: inactive

Q: Which Potency [3] does the source give for `COc1ccc(CNC(=O)c2sc3nc(C)cc(C)c3c2N)cc1` here?
A: inactive

Q: What about the Potency [4] of the same molecule?
A: inactive

Q: For `COc1ccc(CC2NCCc3c2[nH]c2ccc(C)cc32)cc1OC` (stereo unspecified), which Potency [3] is on record?
A: inactive

Q: What about the Potency [4] of the same molecule?
A: inactive

Q: With `CC(C)=CCC[C@](C)(O)[C@H]1CC[C@]2(C)[C@@H]1[C@H](O)CC1[C@@]3(C)CC[C@H](O)C(C)(C)C3[C@@H](O[C@@H]3O[C@H](CO)[C@@H](O)[C@H](O)[C@H]3O[C@@H]3OC[C@@H](O)[C@H](O)[C@H]3O)C[C@]12C` (stereo partly specified) as the molecule, how does the Potency [3] read?
A: inactive

Q: And the Potency [4]?
A: inactive

Q: For `Cc1cc(OCc2nnc(SC3CCCC3)n2-c2cccnc2)ccc1-c1ccc(S(C)(=O)=O)cc1`, which Potency [3] is on record?
A: inactive

Q: What about the Potency [4] of the same molecule?
A: inactive
